In the library only some 2.6% were active in any assay of this set; here they are far more common.
AmpC det inh = AmpC beta-lactamase inhibition, detergent assay; P00811; purified AmpC, nitrocefin hydrolysis with detergent; Potency, µM (highest dose often 28.7 µM), for inactives: at the highest dose activity change, negative = inhibition; actives 0.09% (n = 71,000); active = well fitted curve in the direction sought with a large enough effect; inconclusive = small, poorly fitted or top-dose-only effect; note: % is set by controls: 0 for no effect and ±100 for the full control effect
Target sequence (P00811 whole entry, looked up): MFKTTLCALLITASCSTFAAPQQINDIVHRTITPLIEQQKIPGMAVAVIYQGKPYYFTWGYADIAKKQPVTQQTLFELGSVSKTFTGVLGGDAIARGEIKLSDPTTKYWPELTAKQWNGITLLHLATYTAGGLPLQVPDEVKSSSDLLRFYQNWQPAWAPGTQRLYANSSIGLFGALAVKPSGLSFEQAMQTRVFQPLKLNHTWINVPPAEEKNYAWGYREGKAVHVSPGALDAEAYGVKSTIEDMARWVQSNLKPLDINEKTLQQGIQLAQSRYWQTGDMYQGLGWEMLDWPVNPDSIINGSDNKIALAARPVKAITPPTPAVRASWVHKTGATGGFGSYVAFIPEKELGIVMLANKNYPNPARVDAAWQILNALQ
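E. coli AmpC (5.3 nM) in 20 mM phosphate pH 7.0 with 0.01% Triton X-100, preincubated 15 min RT with compound; nitrocefin (2 uL of 800 uM stock) hydrolysis followed by 480 nm absorbance every 20 s over 4 min.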
SmPrx2 inh = blocks S. mansoni peroxiredoxin 2 enzymatic activity | S. mansoni Prx2 activity coupled to TGR/GSH (TGR is thioredoxin glutathione reductase), NADPH fluorescence loss, qHTS | actives 0.07% (n = 65,000) | Potency, µM
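Activity is read as the drop in NADPH fluorescence (365/450 nm), recorded every 30 sec for 8 min after H2O2 addition. Prx2 is coupled to TGR-driven NADPH oxidation through glutathione, in phosphate buffer pH 7.4.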
AmpC inh no det = AmpC beta-lactamase inhibition, detergent-free assay; Potency, µM (top dose mostly 28.7 µM), without a hit: at the highest dose activity change, negative = inhibition; AID 585; actives 1.8% (n = 71,000); AmpC nitrocefin hydrolysis, absorbance 480 nm, no detergent; note: % of control where 0% means no effect
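AmpC in 20 mM phosphate buffer pH 7.0 was preincubated 15 min at room temperature with compounds. Nitrocefin (800 uM stock) was then added and hydrolysis followed at 480 nm every 20 s for 4 min.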
Anthrax LT inh = blocks cellular internalization of anthrax lethal toxin; Cells, anthrax lethal toxin internalization, FRET ratio (460/530); Potency, µM (series often up to 40 µM), for inactives: at the highest dose activity change, negative = inhibition, hits mostly inhibitors; actives 0.67% (n = 70,000); AID 912; note: % is set by controls: 0 for no effect and ±100 for the full control effect; nearly all actives have a fitted effect of over 50% in size
Starred values were filed as active, the others as inactive; ? = inconclusive; . = not tested or not shown; [ ] = dose if it differs, or a comment. Unless noted, calls come from the whole dose curve. Potency is the fitted concentration of half-maximal effect.

SMILES | AmpC det inh | SmPrx2 inh | AmpC inh no det | Anthrax LT inh
COc1cccc(C2CC(=O)N3CN(c4ccccc4F)CSC3=C2C#N)c1 (configuration not stated) | 8% | >57 | 4µM*[single pt active] | ?
COc1ccc(-c2nc(CS(=O)CC(=O)NCc3cccnc3)c(C)o2)cc1 (configuration not stated) | 9% | >57 | 3.2µM*[single pt active] | 0%
COC(=O)CC[C@@H](C)[C@H]1CC[C@H]2[C@H]3CC[C@H]4C[C@@H]5CC[C@@]4(C)C3(O5)[C@@H](Br)[C@@H](Br)[C@@]12C | 0%[5.75 µM] | >57 | -6%[5.75 µM] | ?
O=S(=O)(Nc1ccc2nc(-c3ccc(Br)o3)[nH]c2c1)c1ccccc1 | 10% | >57 | 3.2µM* | .
COC(=O)C(C(C)=O)C(=O)C(Cc1ccccc1)NC(=O)OCc1ccccc1 (configuration not stated) | . | . | . | -12%[8 µM]
c1ccc(SCCSc2ccccc2)cc1 | 8% | . | -13% | ?
O=C(O)[C@H]1[C@H](C(=O)O)[C@H](C(=O)O)C[C@@H]1C(=O)O | -4%[5.75 µM] | >57 | 0%[5.75 µM] | ?
C=CCOC(C)=O | 5% | . | -5% | 1%
COc1cccc(C2CC(=O)N3CN(c4cccc(Cl)c4C)CSC3=C2C#N)c1OC (configuration not stated) | 13% | . | 4µM*[single pt active] | ?
O=C(c1ccc(N2CCCCS2(=O)=O)cc1)N1CCN(c2ccc(N3CCOCC3)nn2)CC1 | 12% | >57 | 4µM*[single pt active] | -10%
COc1ccccc1N1CSC2=C(C#N)C(c3ccc(SC)cc3)CC(=O)N2C1 (configuration not stated) | 11% | >57 | 2.5µM* | ?
CN(C)CCNC(=O)c1cc2c(=O)n(C)c3ccccc3c2n1C | 14% | >57 | ? | 13µM*
Cc1ccc(S(=O)(=O)Cc2ccc(C(=O)N3CCCC3)o2)cc1 | 12% | >57 | 4µM*[single pt active] | -5%
CCCNC(=O)CS(=O)Cc1nc(-c2cccc(OC)c2)oc1C (configuration not stated) | 10% | >57 | 4µM*[single pt active] | 4%
CC(=O)Nc1nc(-c2cccs2)cs1 | -5% | >57 | -4% | 4%
CCOC(=O)N1CCN(c2c(NC3CCN(Cc4ccccc4)CC3)c(=O)c2=O)CC1 | 10% | >57 | 4µM*[single pt active] | -9%
O=S(=O)(O)n1ccnc1 (tested in a mixture with another compound) | -1%[5.75 µM] | >57 | -3%[5.75 µM] | 0%[8 µM]
Cc1c(C(=O)O)c(O)cc2c1C(=O)c1c(O)c([C@@H]3O[C@H](CO)[C@@H](O)[C@H](O)[C@@H]3O)c(O)c(O)c1C2=O | 0% | >57 | 51% | -9%
Cc1ccc([C@@H](O)c2cnc(C)n2Cc2ccccc2)cc1 | -5%[5.75 µM] | >57 | 10%[5.75 µM] | -9%[8 µM]
N[C@@H](Cc1cc(O)c(O)cc1O)C(=O)O | -26% | >57 | 5µM* | -9%
COc1ccccc1NC(=O)Cn1nnc(-c2ccccc2NC(=O)c2cccs2)n1 | 2% | >57 | 7.9µM* | -1%
C=C[C@@](C)(O)CC[C@H]1[C@]2(C)CCCC(C)(C)[C@H]2CC[C@]1(C)O | -3% | >57 | 126% | ?
Cn1cc(C(=O)c2ccc(Cl)cc2)cc1-c1nc2ccccc2n1C | 18% | >57 | 35% | 13µM*
COc1cccc(-c2nc(CS(=O)CC(=O)NCc3ccccc3)c(C)o2)c1 (configuration not stated) | 13% | >57 | 4µM*[single pt active] | -1%
CCN(CC)CCNC(=O)c1cc2c(=O)n(C)c3ccccc3c2n1C | 9% | >57 | ? | ?
SMILES | AmpC det inh | SmPrx2 inh | AmpC inh no det | Anthrax LT inh
COc1cc2c(cc1OC)-c1nnnn1C(C)(C)C2 | -4% | . | 11% | -13%
COc1ccccc1NC(=O)Cn1nnc(-c2ccccc2NC(=O)c2ccco2)n1 | 4% | >57 | -21% | -5%
NCCC[C@@](N)(C(=O)O)C(F)F | -3% | >57 | 4% | -3%
CCN1C[C@]2(C)CC[C@@H](O)[C@]34[C@@H]5CC6[C@@H](OC)C[C@@](O)([C@H]5[C@@H]6O)[C@@H](C[C@@H]23)[C@H]14 | -2% | >57 | 4% | -12%
Cc1ccc(Cn2c(SCC(=O)Nc3cc(C)on3)nc3ccccc3c2=O)cc1 | -1% | >57 | 13µM*[single pt active] | 11%
O=C1OCCC1Sc1nnc(-c2ccco2)o1 (configuration not stated) | -1% | 6.5* | 2% | -6%
O=C(CCOc1ccccc1)OCC(=O)c1cc2ccccc2o1 | -3% | >57 | 0.63µM* | -5%
CN(C)c1ccc(C(=O)Nc2nc3c(s2)CCCC3)cc1 | -2% | >57 | 4% | 13µM*
CCn1c(=O)c2cc(C(=O)NCc3cccs3)sc2c2ccccc21 | 15% | >57 | 4µM*[single pt active] | -15%
CN(C)CS/C(N)=N/[C@H](O)C(Cl)(Cl)Cl | -2%[5.75 µM] | >57 | -7%[5.75 µM] | -15%[8 µM]
CCn1c(SCc2ccc(OC)cc2)nnc1-c1ccncc1 | -5% | >57 | 58% | 13µM*
COc1cccc(C2c3c(oc4ccccc4c3=O)C(=O)N2CCCN2CCOCC2)c1 (configuration not stated) | 12% | >57 | 4µM*[single pt active] | 1%
COc1cc(C2CC(=O)N3CN(c4ccccc4C)CSC3=C2C#N)cc(OC)c1OC (configuration not stated) | -6% | >57 | 48% | ?
O=S(c1ccccc1)c1ccc2nnnn2n1 (configuration not stated) | -1% | >57 | -1% | .
N#C/C(=C\N1CCNC1=S)C(=O)c1ccc2ccccc2c1 | -2%[5.75 µM] | >57 | -15%[5.75 µM] | -4%[8 µM]
COc1ccc(OC)c(C2CC(=O)N3CN(c4cccc(Cl)c4)CSC3=C2C#N)c1 (configuration not stated) | 8% | >57 | -23% | -30%
O=c1c2[nH]c3ccc(F)cc3c2ncn1CCN1CCN(Cc2ccccc2)CC1 | 10% | >57 | 3.2µM*[single pt active] | -10%
COCCNC(=O)c1cc2c(=O)n(C)c3ccccc3c2n1C | 15% | >57 | 4µM*[single pt active] | -8%
CCCC[N+]1(C)[C@@H]2CC(OC(=O)[C@@H](CO)c3ccccc3)C[C@H]1[C@H]1O[C@H]12 (some centres not stated) | -1% | >57 | -1% | 1%
Fc1cccc(Cl)c1/C=N\N=C1c2ccccc2-c2ccccc21 | -1%[5.75 µM] | >57 | -9%[5.75 µM] | -29%[8 µM]
Cc1cccc(NS(=O)(=O)c2ccc(C)c(C(=O)OCC(=O)Nc3cc(C)on3)c2)c1 | -6% | >57 | 10µM* | ?
COC(=O)C/C=C/C(C)C(OCc1cccc(Br)c1)C(C)C(OC)C1CCCCC1 (configuration not stated) | . | . | . | -6%[8 µM]
COc1ccc(NC(=O)Cn2nnc(-c3ccccc3NC(=O)c3ccco3)n2)cc1 | 9% | >57 | 13µM* | -1%
COC(=O)c1ccc2c(c1)N(C)CCS2 | 12% | . | 4µM*[single pt active] | 10%

Bioassay records deposited in PubChem by National Center for Advancing Translational Sciences (NCATS).
